# Sampled rows, rich in hits. Any-hit rate of the full collection: about 1%.
# NPR2 activator = GC-B (human) receptor activation; P20594; HEK293-GC-B cells, CNP EC30, cGMP TR-FRET; 0% at EC30 CNP, 100% saturating CNP; activation, % at 10 µM; 0.11% of 370,000 active; AID 1920062;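 active means activation at 10 µM reaching about 35% in either raw or pattern-adjusted values, limit read from the data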
# A1 inh = inhibitors of the anti-apoptotic protein A1, read as caspase activation; caspase activation, % (test concentration not listed); 0.066% of 330,000 active; MEF A1-2A-BIM cells, Caspase-Glo 3/7 luminescence, 3 h; percent of clofoctol response, vehicle zero;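 active means over half of replicate activation scores above 10%, or exactly half above 10 with the replicate mean above 10; inconclusive means replicate mean below 10 yet half the replicates above 10; inactive means over half of replicates below 10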
# H9c2 TAG inh = triacylglycerol accumulation inhibition | 0.66% of 230,000 active | AID 651582 | H9c2 cells, Nile Red lipid (TAG) fluorescence; cells loaded with 200 µM oleic acid | inhibition, % at 12.5 µM;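 active means pattern-corrected inhibition of lipid staining of at least 50% with the nuclear-stain viability signal not falling by more than 50%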;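 further: 0% = DMSO wells and 100% = triacsin C control wells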
# Efflux pump inh = inhibitors of Candida antifungal efflux pumps expressed in yeast | S. cerevisiae Candida pump triplex, Nile Red efflux | inhibition, % at 10 µM | 0.44% of 330,000 active;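 active means plate passing quality check with inhibition over a set limit, or well fluorescence over plate mean plus 4 SD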;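 further: Nile Red retained in pooled yeast measured as flow cytometry median fluorescence; 0% = buffer negative control and 100% = Enniatin B positive control; higher means more Nile Red kept so more efflux inhibition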
# HSV augment = HSV replication enhancement; 0.005% of 220,000 active; HSV replication augmentation in cells, fold increase; maximum fold increase; AID 1956; in the data active means maximum fold increase above about 1.5; inconclusive means no clear call, values can overlap the other calls; tested in PC3 cells
# NPR1 activator = GC-A (human) enzyme activation; HEK293 GC-A cells, cGMP TR-FRET, EC30 ANP; 0% at EC30 ANP, 100% saturating ANP; activation, % at 10 µM; 0.14% of 370,000 active; in the data active means activation above about 40%
# Yeast cmpd fluor = compound fluorescence in yeast efflux pump counter-screen | shares compounds with Efflux pump inh | S. cerevisiae AD/pABC3, flow cytometry | fluorescence ratio to DMSO, % at 10 µM | 4% of 1,700 active | AID 588517;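 active means fluorescence ratio to DMSO above its plate's cutoff, the plate mean ratio plus 5 SD, cut at about 210% in these data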;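 further: unstained yeast with no Nile Red so the signal is compound autofluorescence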
# Mdr1 pump inh = blocks the Candida albicans Mdr1 efflux pump in yeast; shares compounds with Efflux pump inh; S. cerevisiae AD/CaMDR1, Nile Red efflux, flow cytometry; inhibition, % at 10 µM; 1% of 1,700 active; in the data active means inhibition above about 26%;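 further: 0% = DMSO vehicle and 100% = reference inhibitor; higher means more Nile Red retained so more efflux inhibition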
# CaCdr2 efflux inh = Candida Cdr2 efflux pump inhibition; S. cerevisiae AD/CaCDR2, Nile Red retention, flow cytometry; shares compounds with Efflux pump inh; 4% of 1,700 active; AID 588520; Nile Red retention ratio vs DMSO, % at 10 µM; in the data active means Nile Red retention ratio vs DMSO above about 190%;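 further: higher ratio means more blocking of Cdr2 efflux of the dye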
# CaCdr1 efflux inh = blocks the Candida albicans Cdr1 efflux pump in yeast. inhibition, % at 10 µM. S. cerevisiae AD/CaCDR1, Nile Red efflux, flow cytometry. 1% of 1,700 active. shares compounds with Efflux pump inh;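 active means inhibition above the screen-wide mean plus twice its standard deviation, cut at about 32% in these data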
# The depositor's hits bear a star; i = inactive; ? = inconclusive; / = no result given; + = active, no number.
SMILES,NPR2 activator,A1 inh,H9c2 TAG inh,Efflux pump inh,HSV augment,NPR1 activator,Yeast cmpd fluor,Mdr1 pump inh,CaCdr2 efflux inh,CaCdr1 efflux inh
COc1cccc(C2CC(c3ccccc3)=NN2S(=O)(=O)c2ccc(C)cc2)c1OC (centres undefined),-1,0,1,1.4*,i,3,105,0,123,0
Cc1ccc2[nH]c3c(c2c1)CCCC3C(N)=O (centres undefined),-3,0,/,0,i,1,/,/,/,/
Cc1cc(O)c(C(C)C)cc1C1(c2cc(C(C)C)c(O)cc2C)OC(=O)c2ccccc21,1,-1,-15,1.2*,i,-22,117,0,109,0
O=C(c1cc(-c2ccncc2)nc2ccc(Br)cc12)N1CCN(c2ccccn2)CC1,-2,1,11,0,i,0,/,/,/,/
Cc1nc(SCC(=O)NCC2CCCO2)c2c3c(sc2n1)CCCC3 (centres undefined),-1,-1,/,0,/,-4,/,/,/,/
CCOC(=O)C1=NOC(C(=O)NC2CCCC2)(C(=O)c2ccc(OC)cc2)C1 (centres undefined),-1,/,/,/,/,1,/,/,/,/
COc1ccccc1CNC(=O)C[C@H]1CC[C@H]2[C@@H](COc3ccc(NC(=O)Nc4ccccc4)cc3C(=O)N2C)O1,11,/,/,/,/,1,/,/,/,/
CCn1c(/C=C/c2c[nH]c3ccccc23)nc2ccccc2c1=O,4,-2,-5,0,i,-6,/,/,/,/
CCCCCCCCCCOC(=O)Cn1c(COc2cccc(C)c2)[n+](C)c2ccccc21,0,-1,/,1.0*,/,-9,110,0,120,0
O=c1[nH]c2cc(Br)c(Br)nc2[nH]1,-5,/,/,/,/,2,/,/,/,/
CC(=O)OCCC(NS(=O)(=O)OCC(Cl)(Cl)Cl)c1ccccc1 (centres undefined),1,0,1,0.7*,/,-2,111,0,106,0
COC(=O)[C@]12C[C@H](CC(=O)NCC3CCCCC3)C(=O)N(Cc3ccccc3)C1=C[C@H](COCc1ccccc1)O[C@@H]2C,2,/,/,/,/,-1,/,/,/,/
CC(=O)c1ccc(NS(=O)(=O)Cc2ccc(Cl)cc2)cc1,-3,0,/,0.8*,i,1,103,0,101,0
Cc1cc(Cl)c2oc(C(=O)NCC(C)(C)N3CCOCC3)c(C)c2c1,-2,0,/,0.6*,/,-1,128,0,102,0
COc1ccc2[nH]c3c(C)c4ccncc4c(C)c3c2c1,-7,0,/,2.8*,i,6,125,0,103,0
CCCCCn1nnnc1C1c2ccccc2OCC(=O)N1Cc1ccco1 (centres undefined),1,/,/,/,/,-3,/,/,/,/
C=CCNC(=S)NNC(=O)COc1ccc(Cl)cc1Cl,-3,-1,/,15*,i,3,104,-1,98,0
N#CCSc1nc2c(sc(=S)n2Cc2ccco2)c(=O)n1-c1ccc(F)cc1,-5,-1,/,5.9*,i,-1,111,0,116,0
O=C(OCc1ccc(C(=O)c2ccccc2)cc1)c1cccc(-c2nnc(-c3ccccc3)o2)c1,3,-1,/,1,i,3,/,/,/,/
Cc1ccc(C(=O)C2CCN(CC(=O)N3CC(C)CC(C)C3)CC2)cc1 (centres undefined),2,/,/,/,/,7,/,/,/,/
COc1cc(CNc2ccc(C(=O)O)cc2)cc(Br)c1OCC(=O)NC(C)(C)C,-7,0,/,21*,i,-1,108,0,102,0
CC(=O)Nc1cccc(-c2ccnc3c2CC(C)(C(=O)NCc2cccc(Cl)c2)O3)c1 (centres undefined),-12,/,20,/,/,-16,/,/,/,/
CN1CCN(C(=O)/C(=C\c2cccs2)NC(=O)c2ccco2)CC1,4,0,1,9.7*,i,2,102,0,104,0
COc1ccc(CC(=O)Nc2sc3c(c2C(N)=O)CCCC3)cc1,5,0,/,0,/,2,/,/,/,/
COc1ccc2[nH]cc(C(=O)CN3CCC(C)CC3)c2c1,0,0,/,8.2*,i,-4,105,0,112,0
SMILES,NPR2 activator,A1 inh,H9c2 TAG inh,Efflux pump inh,HSV augment,NPR1 activator,Yeast cmpd fluor,Mdr1 pump inh,CaCdr2 efflux inh,CaCdr1 efflux inh
CCC(C)(C)NC(=O)C(c1ccccc1F)N(C(=O)c1ccn[nH]1)c1ccccc1 (centres undefined),-4,0,-9,0.4*,i,-11,93,0,108,0
CCC(=O)N(C)CCc1cc2c(c(OC)c1/C=N/NC(=O)[C@H]1C[C@@H]1c1ccccc1)OCO2,-1,-1,9,3.5*,i,-2,87,0,102,0
Cc1cc(NC(=O)CCC(=O)N(Cc2ccco2)C(C(=O)NC2CCCC2)c2ccccc2C)no1 (centres undefined),-2,0,22,0,i,-2,85,0,90,0
COc1ccc(NC(=O)Cn2cc(S(=O)(=O)Cc3ccccc3)c3ccccc32)c(OC)c1,11,0,/,9.6*,i,0,105,0,99,0
CC(=O)c1c(N2CCN(C)CC2)[nH]c(-c2ccccc2)nc1=S,-4,1,/,1.5*,i,-4,103,0,152,0
CCN(CC)c1ccc(/C=C/C(=O)c2cccnc2)cc1,-6,0,/,69*,i,1,115,12,101,0
CN(C)CC/C=C1/c2ccccc2Sc2ccc(Cl)cc21,-17,2,3,0,i,-32,97,0,94,0
Cc1sc(NC(=O)c2cccs2)nc1-c1ccccc1,-4,1,29,-1,i,-4,/,/,/,/
COc1ccc(S(=O)(=O)N2CCOCC2)cc1NC(=O)COC(=O)CC1CC2CCC1C2 (centres undefined),6,0,-5,0.8*,/,-1,105,0,91,0
Cc1ccc(/C=c2\sc3nc(-c4ccccc4Br)nn3c2=O)o1,1,1,-3,0,/,-11,99,0,109,0
COc1cccc(C(=O)O/N=C(\N)c2ccncc2)c1OC,3,0,/,13*,i,0,98,0,107,0
Cc1cccc(Cn2cc(COC(=O)N3CCOCC3)nn2)c1,4,/,/,/,/,1,/,/,/,/

# Assay outcomes as filed in PubChem.
